This note sets out measurements from PubChem BioAssay AID602449 (Sanford-Burnham Center for Chemical Genomics, 2012).

The whole screen tested about 360,000 compounds, of which about 5,000 (1.4%) were called active.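 The calls were made as follows: active = inhibition of 50% or more, scaled per plate between neutral and stimulator controls; inactive = the rest.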 This excerpt belongs to a sample that is enriched for actives.

The nature of this assay: mitochondrial permeability transition pore inhibitors, primary screen, biochemical, isolated mouse mitochondria, absorbance (AID 602449).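 Also: 0% = DMSO wells given calcium and 100% = 1 mM EGTA wells.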 The conditions noted are these: Ca2+ swelling absorbance, 30 min, at 10 µM, hits give high values.
Turning to `Cc1c2cnn(CC(=O)NCCCN3CC(C)CC(C)C3)c(=O)c2c(C)n1Cc1ccc(Cl)cc1` (centres undefined), the inhibition was -0.1% (inactive).
Take `C=CCC1(CC=C)CCCN1C(=O)c1cc(COc2ccc(-n3cncn3)cc2)on1`: the inhibition was 105% (active).
On to `CCCc1ccc(OCCNC(=O)c2ccccc2Br)cc1`, for which the inhibition was 0.4% (inactive).
For `C[C@H](CO)N1C[C@H](C)[C@@H](CN(C)S(=O)(=O)c2ccc(F)cc2)Oc2ccc(NC(=O)CCC(F)(F)F)cc2C1=O` the value was 0.8% (inactive); for `O=C(O)c1cc(S(=O)(=O)N(Cc2ccccc2)c2cccc(C(F)(F)F)c2)ccc1Cl`, 0.9% (inactive).
`Cn1c(Cc2cccc3ccccc23)nnc1SCC(=O)N1CCN(c2cccc(Cl)c2)CC1`: the inhibition was -0.5% (inactive).
Next, `CC(=O)Nc1ccc(C(=O)OCC(=O)Nc2ccc([N+](=O)[O-])cc2C(F)(F)F)cc1`: 36.6% (inactive); `CN[C@H](C(=O)NC[C@H]1O[C@@H](n2cnc3c(N)ncnc32)[C@H](O)[C@@H]1O)[C@@H](C)OCc1ccccc1`: -0.1% (inactive).
As for `Cc1ccc(C)c(NC(=S)NCC(c2cccnc2)N2CCOCC2)c1` (centres undefined), the inhibition was -1.7% (inactive).
For `Cc1csc(NC(=S)Nc2cccc(Cl)c2)n1` the value was 64.4% (active); for `O=C(CSc1ccccc1)Nc1nnc(/C=C/c2ccccc2)s1`, 2.2% (inactive); for `CC1=C(C(=O)NC2CC(C)(C)Cc3c2cnn3-c2ccc(C)cc2)OCCO1` (centres undefined), -0.2% (inactive).
Next, `Cc1ccc(S(=O)(=O)N(CC(=O)Nc2cccc([N+](=O)[O-])c2)Cc2ccc(Cl)cc2)cc1`: 80.3% (active).
Consider `O=C1c2ccccc2S(=O)(=O)N1Cc1c(F)cccc1Cl`, for which the inhibition was -0.3% (inactive).
With `COc1cc(/C=N/N=C(\N)c2nonc2N)cc(OC)c1OC`, the inhibition was -1.6% (inactive).
Next, `Cc1cccc(OCCNC(=O)CSc2ccc(C(F)(F)F)cc2[N+](=O)[O-])c1`: 80.1% (active); `OCCc1ccc(NCCc2ccco2)cc1`: -0.1% (inactive); `O=C(CN(C(=O)CCC(=O)Nc1nccs1)c1ccc(F)cc1)NCc1ccc2c(c1)OCO2`: -0.8% (inactive).
Next, `CN(Cc1nc2ccccc2c(=O)[nH]1)Cc1cc(=O)oc2ccc3ccccc3c12`: -0.3% (inactive); `O=C(Nc1nnc(SCc2c(Cl)cccc2Cl)s1)C1CCCO1` (centres undefined): -1.4% (inactive).
On to `CCOc1ccc(S(=O)(=O)N2CCC(C(=O)NCc3ccccn3)CC2)cc1Cl`, for which the inhibition is -0.8% (inactive).
For `CC(NC(=S)Nc1ccccc1)C1COc2ccccc2O1` (centres undefined) the value was 83.4% (active); for `CC1CCN(c2ccc(-c3ccc(NC(=O)c4ccco4)cc3)nn2)CC1`, 0.3% (inactive); for `O=C(Nc1nnc(S(=O)(=O)N2CCOCC2)s1)c1cccc(Br)c1`, 4.6% (inactive).
For `O=C(/C=C/c1ccc(Cl)cc1)Nc1ccc(S(=O)(=O)Nc2ncccn2)cc1` the value was -0.3% (inactive).
On to `CCOc1ccc(NC(=O)CN(C)C(=O)CSc2ccccc2)cc1OCC`, for which the inhibition was 1% (inactive).
For the molecule `O=C(Nc1ccc(C2CC2(Cl)Cl)cc1)c1cccc([N+](=O)[O-])c1` (centres undefined), the inhibition was 77.1% (active).
Next, `O=C(Nc1ccc2c(c1)OCCO2)c1ccc(Cl)c(S(=O)(=O)N2CCCCC2)c1`: 9% (inactive); `O=C(NC1CCN(Cc2ccccc2)CC1)c1cc(Br)c(Br)[nH]1`: 66.2% (active).
As to `O=c1c2[nH]c3ccc(Cl)cc3c2ncn1Cc1ccccn1`, the inhibition is 0.2% (inactive).
For `Cc1ccc(S(=O)(=O)N(Cc2ccccc2)c2ccccn2)cc1[N+](=O)[O-]` the value was 0.2% (inactive); for `Cc1noc(C)c1COC(=O)c1cc2ccccc2cc1O`, 1% (inactive); for `CCCCc1nc(NCCN)c(C#N)c2c1CSC(C)(C)C2`, 108% (active).
As to `CSc1ccc(/C=N/NC(=O)c2cccc(Cl)c2)cc1`, the inhibition was 3% (inactive).
For `COC(=O)C1C(=O)NCC1c1ccc(OC)cc1` (centres undefined) the value was 1.1% (inactive); for `CCC(C)N(C(=O)Cn1nc(C)c([N+](=O)[O-])c1C)C1CCS(=O)(=O)C1` (centres undefined), 0.4% (inactive).
Consider `NNC(=O)COc1ccc(C2SCCS2)cc1`, for which the inhibition was -1% (inactive).
Next, `O=C(NCCCc1ccccc1)C1CCC(CNc2c(N3CCCCC3)c(=O)c2=O)CC1` (centres undefined): 0.1% (inactive); `Cc1ccc(NC(=O)Nc2cc(-c3ccccc3)nn2C)cc1Cl`: 83.1% (active).
For `O=C(c1cc(-c2ccc(O)cc2)on1)N1CCOCC1` the value was -1.3% (inactive).
For `Cc1cc(C(=O)COC(=O)C2CC2)c(C)n1-c1ccc(F)cc1` the value was 0.2% (inactive).
Turning to `O=C1c2ccccc2C2=Nc3ccccc3SC(c3ccccc3F)C12` (centres undefined), the inhibition is 93.3% (active).
For `c1ccc(-c2cn3c(n2)CCc2ccc4cccnc4c2-3)cc1` the value was -2% (inactive); for `CCc1cccc(NC(=S)N(CCN(C)C)C2CCN(C(C)C)CC2)c1`, -1.2% (inactive); for `Cc1ccc(C)c(NC(=O)COC(=O)Cn2c(C)csc2=O)c1`, -0.7% (inactive).
For `Nc1ncc(CN2CCCC(C(=O)Nc3ccc(-c4ccco4)cc3)C2)cn1` (centres undefined) the value was -0.6% (inactive); for `Cc1ccc(C(=O)N2CCN(C3CCCCC3)CC2)s1`, -0.6% (inactive).
Next, `Oc1c(Cl)cc(Cl)c(Cl)c1Cc1c(O)c(Cl)cc(Cl)c1Cl`: 80.8% (active).
As to `CCCC[C@@H]1CN=C(N)N1CCCC`, the inhibition was 1.3% (inactive).
As to `Cc1c(C(=O)NCC2CC2)sc(=O)n1Cc1cccc(F)c1`, the inhibition was -2.3% (inactive).
For `O=C1c2ccccc2[C@@H]2C[C@@H](O)[C@H](Nc3ccccc3Cl)CCN12` the value was -0.5% (inactive).
For `CC(C)NS(=O)(=O)c1ccc(NC(=O)C2CCCCC2)cc1` the value was -1.2% (inactive); for `Cc1ccc(Sc2ccc(NC(=O)c3ccc(F)cc3)cc2C#N)cc1`, 72.3% (active); for `COc1cc(C(=O)NCc2cc3cc(Cl)ccc3n2C)cc(OC)c1OC`, 0.7% (inactive).
Next, `COc1ccc(NC(=O)C(CC(C)C)NC(=O)C2CCC(C)CC2)cc1` (centres undefined): 0.1% (inactive).
For `Cc1cc(C)n(CCNS(=O)(=O)c2ccc(Cl)cc2)n1`, the inhibition was 0% (inactive).
For `Cn1c(=O)c2cc(NC(=O)NCCc3cccs3)ccc2n1Cc1cccc(C(F)(F)F)c1` the value was 3.3% (inactive); for `Cc1cc(OCCCC(=O)NCCN2C(=O)S/C(=C\c3cccnc3)C2=O)ccc1Cl`, 84.3% (active); for `O=C1NC(=O)C2C1C(c1ccc([N+](=O)[O-])cc1)=NN2Cc1ccccc1` (centres undefined), 0.1% (inactive).
Next, `O=C1CC(c2c(F)cccc2Cl)C(n2cncn2)C(O)=C1C1NCCc2ccccc21` (centres undefined): 5.6% (inactive); `COc1ccccc1P(=O)(c1ccccc1)c1ccccc1NC(C)=O` (centres undefined): 0.1% (inactive).
Next, `O=C(CCN1C(=O)/C(=C/c2cccs2)SC1=S)NNC(=O)c1cccc(O)c1`: 67.7% (active); `Cc1cc(C(=O)NC2CC(C)(C)Cc3c2cnn3-c2ccccc2)n[nH]1` (centres undefined): -0.7% (inactive).
Regarding `CN(C(=O)Nc1ccc(Cl)cc1)n1cnc2ccccc2c1=O`, the inhibition is 55.1% (active).
For `COc1ccc(OCC(O)CNC(=O)Nc2ccc(Cl)cc2)cc1` (centres undefined) the value was 6.8% (inactive).
Consider `COC(=O)c1sccc1NC(=O)CSc1ccccc1NS(=O)(=O)c1cc(Cl)ccc1Cl`, for which the inhibition is 86.3% (active).
Next, `CN(C)Cc1c(C#N)c2ccccc2n1C`: -1.4% (inactive).
For `COc1ccc(-n2c(C)cc(C(=O)COC(=O)c3cc(OC)c(OC)cc3NC(=O)c3cccs3)c2C)cc1` the value was 3.8% (inactive); for `CC[C@@H](C)[C@@H]1CN([C@@H](C)CN2CCC[C@H]2CN2C(N)=NC[C@H]2C(C)C)C(=N)N1CCc1ccc(Cl)c(Cl)c1`, -0.6% (inactive).
Next, `c1ccc(-c2cc3c(NCC4COc5ccccc5O4)ncnc3s2)cc1` (centres undefined): 91.4% (active); `O=C(Cn1nc(Cc2cccnc2)c2ccccc2c1=O)NCC1COc2ccccc2O1` (centres undefined): -1.9% (inactive).
As to `Cc1cccc(NC(=O)NC2(C)CCS(=O)(=O)C2)c1` (centres undefined), the inhibition was -3.1% (inactive).
Consider `CCc1cc2c(SCC(=O)Nc3ncc(Cl)c(C)c3Cl)ncnc2s1`, for which the inhibition was 46.1% (inactive).
For `N#Cc1c(NC(=O)CCCl)sc2c1CCCCC2` the value was 0.2% (inactive).
Next, `Cc1nccn1CCC1CCCCN1C(=O)CCc1nnc(-c2ccsc2)o1` (centres undefined): -1.2% (inactive).
Next, `CN(c1ccccc1)S(=O)(=O)c1cccc(NC(=O)Cc2ccc(Cl)cc2)c1`: 61.7% (active); `CCOCCCNC(=O)C1(O)c2cc(Br)ccc2NC(=O)N1c1ccc(C)c(C)c1` (centres undefined): 0.7% (inactive); `Cc1sc(NC(=O)C2=COCCO2)c(C#N)c1C`: -0.9% (inactive).
With `CC(C)CC(=O)Nc1ccc(Cc2ccncc2)cc1`, the inhibition was 1.5% (inactive).
Next, `Cc1ccc(CC(=O)Nc2ccc(OC(F)F)c(Cl)c2)cc1C`: 60% (active); `Cc1cc(C)c(C(=O)CSc2nc(C)cc(=O)[nH]2)c(C)c1`: 0.6% (inactive); `O=C(CN1CCN(C(=S)NC2CCCC2)CC1)Nc1ccc(Oc2ccccc2)cc1`: 5.8% (inactive).
Regarding `CCC(C(=O)NCc1ccccc1)n1c(Cc2cc(F)cc(F)c2)nc2ccccc21` (centres undefined), the inhibition was 2.2% (inactive).
For `CCC(C)(C)NC(=O)CN(C(=O)CCC(=O)Nc1nccs1)c1ccc2c(c1)OCO2` the value was 0.4% (inactive).
For `CC1CCCCC1NCC(=O)Nc1ccccc1C(=O)Nc1ccccc1` (centres undefined), the inhibition was 1.8% (inactive).
Next, `Nc1nc(SCC(=O)Nc2ccc(Cl)cc2C(F)(F)F)n[nH]1`: 0.2% (inactive); `COc1ccc(NC(=O)c2cccc(Cl)c2)c[n+]1[O-]`: 1.1% (inactive).
For `COc1ccc(N2CCN(C(=O)[C@@H](NC(=O)c3cc(OC)cc(OC)c3)C(C)C)CC2)cc1` the value was 0.3% (inactive).
`Cc1ccc(C2(C(F)(F)F)N=C3Sc4cc(C)cc(C)c4N3C(=O)N2)cc1` (centres undefined): the inhibition is 5.4% (inactive).
On to `CCOC(=O)c1ccc[n+](CC(=O)Nc2ccccc2OC(F)F)c1`, for which the inhibition is -3.5% (inactive).
Next, `CCc1nc2c(OCc3ccc(F)c(F)c3)cccn2c1N(C)C(=O)c1ccco1`: -2.8% (inactive); `Cc1ccc(C(=O)NC2CCN(C(=O)Nc3ccc(F)cc3)CC2)cc1`: -0.9% (inactive); `N#Cc1c(-c2cccs2)nc(SCC(=O)c2ccc(Br)cc2)[nH]c1=O`: 53.9% (active).
Turning to `Cc1ccc2c(c1)C1CN(C)CCC1N2S(=O)(=O)c1ccc(Oc2ccc([N+](=O)[O-])cc2)cc1` (centres undefined), the inhibition is 83.1% (active).
